In PubChem BioAssay (EPA / NIEHS):
Active and inactive are the calls of the source. How the source made its calls: active means hit-call score of the fitted dose curve at least 0.9, where 1 is the maximum; inactive means score below 0.9.

Experiment: CCTE_Shafer_MEA_dev_per_burst_spike_percent: CCTE's Neural Network Formation Assay for Percent of Spikes in a Burst, Shafer Lab (AID 2284032)
Protocol: CCTE_Shafer_MEA_dev assay is conducted using Axion Biosystems 48 well microelectrode array (MEA) plates and Maestro recording system. Each well of the MEA plate contains a grid of 16 microelectrodes embedded in the culture surface. Electrically active cells, such as neurons, can be cultured over the electrodes, and electrical activity in these cells can be recorded extracellularly. The spontaneous firing of neurons is captured from each electrode on a microsecond timescale providing both temporally and spatially precise data. […] The CCTE_Shafer_MEA_dev assay uses primary cultures of rat cortical neurons. Recordings are made on days post-plating 5, 7, 9 and 12. As these cultures mature over time, neural networks develop functional activity and form cohesive networks in which electrical activity can be highly coordinated. CCTE_Shafer_MEA_dev_per_burst_spike_percent is 1 of 19 assay components of the CCTE_Shafer_MEA_dev assay. It measures the percentage of spikes (action potential firings) in a single-electrode burst (temporally-clustered group of spikes) as the total number spikes in bursts divided by the total number of spikes during a recording in a microelectrode array (MEA) using Axion Biosystems Maestro 768 channel amplifier with the AxIS adaptive spike detector. The percent of spikes in bursts is averaged across the actively bursting electrodes to report a well-mean value. To collapse across multiple recordings made on days post-plating 5, 7, 9 and 12, the trapezoidal area-under-the-curve of the component is calculated.Data from the assay component CCTE_Shafer_MEA_dev_per_burst_spike_percent was analyzed into 1 assay endpoint. This assay endpoint, CCTE_Shafer_MEA_dev_per_burst_spike_percent, was analyzed in the negative analysis fitting direction relative to DMSO as the negative control and baseline of activity. Using a type of functional reporter, gain or loss-of-signal activity can be used to understand electrical activity.
On the day prior to culture, each well was coated thoroughly with 150 uL of 0.05% polyethyleneimine (PEI, Sigma Cat P3143) in 50 mM HEPES (Sigma Cat H7523) at a pH of 8. The plate was incubated at 37C for one hour. PEI was rinsed out with 500 uL of sterile water three times. Plates were stored at 4C until the day of culture. This culture was plated at a seeding density of 1.5 x 10^5 cells/well on a 48-well MEA plate, prepared as described above. Cells were administered via a 25 uL media/laminin ([…]; Sigma Cat L2020-1MG) drop directly onto the microelectrode array, as adding the cells with the laminin results in better attachment than pre-coating with laminin. After 2 hours, an additional 475 uL of cortical media was added and the cells returned to the incubator. Exposure starts at day 0 of plating and is continued over twelve days of network development until the experiment is terminated. Cells are fed with fresh medium on DIV 5 and 9, following the recordings on those days. The entire volume of media in the well is exchanged and any vehicle or compound treatment is renewed. Complete details are found in OP-NHEERL/ISTD/SBB/TJS/2015-03-r0 (available on request, email shafer.tim@epa.gov). Measurement of the electrical activity is non-invasive, and recordings can be made from the same plate over multiple different days of the culture. In cortical neurons, this allows for the measurement of extracellular action potentials over the period during which networks form in the MEA plate.

Question: With `Cc1ccc(S(=O)(=O)OCC(F)(F)C(F)(F)C(F)(F)C(F)(F)C(F)(F)C(F)F)cc1` as the compound, how does the outcome read?
Answer: The outcome was “inactive”.

Question: Which outcome does the source give for `FC(F)(F)C(F)(F)CNCC(F)(F)C(F)(F)F` here?
Answer: Its outcome is “inactive”.

Question: Which outcome does the source give for `O=S(=O)(OCCOC(F)(F)F)C(F)(F)F` here?
Answer: The outcome was “inactive”.

Question: Which AC50 does the source give for `CC(C)(C)C(=O)CC(=O)C(F)(F)C(F)(F)C(F)(F)F` here?
Answer: Its AC50 is 23.5 µM (active).

Question: With `FC(F)(F)C(F)(F)C(F)(F)C(F)(F)C(F)(F)CCI` as the compound, how does the AC50 read?
Answer: Its AC50 is 22.2 µM (active).

Question: For `OCCCC(F)(F)C(F)(F)C(F)(F)F`, which outcome is on record?
Answer: Its outcome is “inactive”.

Question: Which outcome does the source give for `O=C(O)C=C(C(F)(F)F)C(F)(F)F` here?
Answer: Its outcome is “inactive”.

Question: With `N=C(N)C(F)(F)C(F)(F)C(F)(F)C(F)(F)C(F)(F)C(F)(F)C(F)(F)F` as the compound, how does the outcome read?
Answer: The outcome was “inactive”.

Question: Which outcome does the source give for `OCC(F)(F)C(F)(F)C(F)(F)C(F)(F)C(F)(F)C(F)F` here?
Answer: Its outcome is “inactive”.

Question: For `O=C(O)C(F)(F)C(F)(F)C(F)(F)F`, which outcome is on record?
Answer: Its outcome is “inactive”.

Question: With `OC[C@@H](O)[C@@H](O)[C@H](O)[C@@H](O)CO` as the compound, how does the outcome read?
Answer: Its outcome is “inactive”.

Question: With `COC(=O)CCC(F)(F)C(F)(F)C(F)(F)C(F)(F)F` as the compound, how does the outcome read?
Answer: The outcome was “inactive”.

Question: Which AC50 does the source give for `C=CC(=O)OCC(F)(F)C(F)(F)C(F)(F)C(F)(F)COC(=O)C=C` here?
Answer: Its AC50 is 4.76 µM (active).

Question: For `O=S(=O)(OCC(F)F)C(F)(F)F`, which outcome is on record?
Answer: The outcome was “inactive”.

Question: For `CC(CCl)OP(=O)(OC(C)CCl)OC(C)CCl` (stereo not drawn), which outcome is on record?
Answer: The outcome was “inactive”.

Question: With `O=C(O)C(F)(F)C(F)(F)C(F)F` as the compound, how does the outcome read?
Answer: The outcome was “inactive”.

Question: Which outcome does the source give for `O=P(O)(O)OCCC(F)(F)C(F)(F)C(F)(F)C(F)(F)C(F)(F)C(F)(F)F` here?
Answer: The outcome was “inactive”.

Question: Which outcome does the source give for `O=C(O)C(F)(F)C(F)(F)C(F)(F)C(F)(F)C(F)(F)C(F)(F)C(F)(F)C(F)(F)Cl` here?
Answer: The outcome was “inactive”.

Question: For `FC(F)(F)C(F)(F)C(F)(F)C(F)(F)C(F)(F)C(F)(F)CC1CO1` (stereo not drawn), which outcome is on record?
Answer: Its outcome is “inactive”.

Question: For `OCC(F)(F)C(F)(F)C(F)(F)C(F)F`, which outcome is on record?
Answer: The outcome was “inactive”.

Question: With `O=C(O)C(F)(F)C(F)(F)C(F)(F)C(F)(F)C(F)(F)C(F)(F)C(F)(F)C(F)(F)C(F)(F)C(F)F` as the compound, how does the outcome read?
Answer: The outcome was “inactive”.

Question: Which outcome does the source give for `NC(=O)C(F)(F)C(F)(F)C(F)(F)C(F)(F)F` here?
Answer: The outcome was “inactive”.

Question: For `OCC(F)(F)C(F)(F)C(F)(F)F`, which outcome is on record?
Answer: Its outcome is “inactive”.
